Conditions in all cases: mRNA level, 48 h; actives raise or lower the signal
Read-out in one assay: Caspase-3 (Homo sapiens) (UniProt P42574)
Briefly: LTEA_HepaRG_CASP3: Life Technologies and Expression Analysis (LTEA) Assay for cysteine-aspartic acid protease (CASP3) using HepaRG (AID 2283477). Summed up:
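Transcript-level assay: CASP3 mRNA in human HepaRG after 48 h treatment, eight half-log concentrations from 100 uM in 0.5% DMSO, quantified by qRT-PCR.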

Read-out in assay [1]: Cytochrome P450 (CYP24A1), CYP24A1 (gene 1591)
Description: LTEA_HepaRG_CYP24A1: Life Technologies and Expression Analysis (LTEA) Assay for Cytochrome P450 (CYP24A1) using HepaRG (AID 2283478). Summed up: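 Gene expression of CYP24A1 by TaqMan qRT-PCR in HepaRG after 48 h treatment, highest concentration 100 uM; activity fitted in both directions relative to DMSO vehicle.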

Read-out in assay [2]: Cytochrome P450 (CYP1A2), CYP1A2 (gene 1544)
Briefly: LTEA_HepaRG_CYP1A2: Life Technologies and Expression Analysis (LTEA) Assay for Cytochrome P450 (CYP1A2) using HepaRG (AID 2283479). The procedure, abridged:
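In duplicate wells, HepaRG cultures maintained in 0.5% DMSO were treated 48 h across an 8-point, half-log series topping at 100 uM; phenobarbital (1 mM) served as induction control. Expression was read by qRT-PCR.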

Read-out in assay [3]: cysteine-aspartic acid protease (CASP8), CASP8 (gene 841)
Briefly: LTEA_HepaRG_CASP8: Life Technologies and Expression Analysis (LTEA) Assay for cysteine-aspartic acid protease (CASP8) using HepaRG (AID 2283480). The procedure, abridged: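 Concentration-response in duplicate up to 100 uM (half-log steps, 0.5% DMSO) on differentiated HepaRG cultures for 48 h. Expression change of CASP8 mRNA is determined by TaqMan qRT-PCR with housekeeping-gene normalization.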

Read-out in assay [4]: Cytochrome P450 (CYP2B6), CYP2B6 (gene 1555)
Briefly: LTEA_HepaRG_CYP2B6: Life Technologies and Expression Analysis (LTEA) Assay for Cytochrome P450 (CYP2B6) using HepaRG (AID 2283481). The procedure, abridged:
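Human HepaRG, 48 h dosing, 0.5% DMSO vehicle, top dose 100 uM. CYP2B6 transcript by qRT-PCR, housekeeping-normalized, bidirectional curve fit.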

Read-out in assay [5]: Cytochrome P450 2C19 (Homo sapiens) (UniProt P33261)
Description: LTEA_HepaRG_CYP2C19: Life Technologies and Expression Analysis (LTEA) Assay for CYP2C19 using HepaRG (AID 2283482). Summed up:
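Endpoint: CYP2C19 mRNA change, bidirectional fit vs 0.5% DMSO. Cells: HepaRG, 48 h exposure, eight-point series topping at 100 uM. Quantitation: qRT-PCR normalized to ACTB, GAPDH, POLR2A.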

Read-out in the next assay: CYP2C8 (gene 1558)
Briefly: LTEA_HepaRG_CYP2C8: Life Technologies and Expression Analysis (LTEA) Assay for CYP2C8 using HepaRG (AID 2283483). The procedure, abridged: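 This is a transcriptional endpoint in HepaRG cultures: 48 h exposure, highest concentration 100 uM. CYP2C8 mRNA is quantified by TaqMan qRT-PCR.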

Read-out in the next assay: CYP2C9 (gene 1559)
Briefly: LTEA_HepaRG_CYP2C9: Life Technologies and Expression Analysis (LTEA) Assay for CYP2C9 using HepaRG (AID 2283484). The procedure, abridged:
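Eight-point concentration-response (highest 100 uM, half-log dilutions) in HepaRG cells for 48 h; CYP2C9 expression by qRT-PCR normalized to ACTB, GAPDH, POLR2A. Bidirectional fit, DMSO baseline.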

Read-out in a further assay: CYP2E1 (gene 1571)
Description: LTEA_HepaRG_CYP2E1: Life Technologies and Expression Analysis (LTEA) Assay for CYP2E1 using HepaRG (AID 2283485). Summed up: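 Assay uses 48 h exposure of HepaRG hepatic cells, eight concentrations to 100 uM. Expression of CYP2E1 is quantified by TaqMan qRT-PCR with ACTB, GAPDH and POLR2A normalization; curves fitted in both directions relative to vehicle.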

Read-out in a further assay: CYP4A11 (gene 1579)
Description: LTEA_HepaRG_CYP4A11: Life Technologies and Expression Analysis (LTEA) Assay for CYP4A11 using HepaRG (AID 2283486). The procedure, abridged: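 Human hepatic HepaRG cultures receive duplicate 48 h exposures across a concentration-response series topping at 100 uM. Expression changes in CYP4A11 are measured by qRT-PCR relative to DMSO controls.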

Read-out in assay [6]: Cytochrome P450 3A4 (Homo sapiens) (UniProt P08684)
Description: LTEA_HepaRG_CYP3A4: Life Technologies and Expression Analysis (LTEA) Assay for CYP3A4 using HepaRG (AID 2283487). Summed up:
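HepaRG, 48 h exposure, 8-pt CRC from 100 uM (half-log), 0.5% DMSO, duplicates; serum-free induction medium. Readout: CYP3A4 mRNA, qRT-PCR, ACTB/GAPDH/POLR2A normalization. Bidirectional fit vs DMSO.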

Read-out in assay [7]: DNA damage-inducible transcript 3 (DDIT3), DDIT3 (gene 1649)
Briefly: LTEA_HepaRG_DDIT3: Life Technologies and Expression Analysis (LTEA) Assay for DNA damage-inducible transcript 3 (DDIT3) using HepaRG (AID 2283488). The procedure, abridged: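 Eight-point concentration-response (100 uM highest, half-log dilutions) in HepaRG, 48 h, duplicate wells. Endpoint: qRT-PCR mRNA, normalized (ACTB, GAPDH, POLR2A), bidirectional fitting with DMSO as baseline.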

Read-out in assay [8]: Pro-epidermal growth factor (Homo sapiens) (UniProt P01133)
Briefly: LTEA_HepaRG_EGF: Life Technologies and Expression Analysis (LTEA) Assay for Epidermal growth factor (EGF) using HepaRG (AID 2283489). The procedure, abridged: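 Concentration-response mRNA assay: HepaRG cells dosed 48 h (max 100 uM, 0.5% DMSO), EGF measured by qRT-PCR and normalized to ACTB/GAPDH/POLR2A.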

Read-out in assay [9]: Early growth response protein 1 (EGR1) transcription factor, EGR1 (gene 1958)
Description: LTEA_HepaRG_EGR1: Life Technologies and Expression Analysis (LTEA) Assay for Early growth response protein 1 (EGR1) transcription factor using HepaRG (AID 2283490). Summed up:
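EGR1 expression change in human HepaRG after 48 h chemical exposure, assessed by housekeeping-normalized qRT-PCR; concentration-response up to 100 uM, fitted in both directions against DMSO controls.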

Read-out in assay [10]: Ezrin (EZR), EZR (gene 7430)
Briefly: LTEA_HepaRG_EZR: Life Technologies and Expression Analysis (LTEA) Assay for Ezrin (EZR) using HepaRG (AID 2283491). Summed up: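 Read-out is EZR transcript level by qRT-PCR, normalized to three housekeeping genes and fitted bidirectionally against the DMSO control. Human HepaRG cells received test chemicals for 48 h at eight half-log concentrations up to 100 uM in 0.5% DMSO.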

Read-out in assay [11]: Cytochrome P450 3A7 (Homo sapiens) (UniProt P24462)
Briefly: LTEA_HepaRG_CYP3A7: Life Technologies and Expression Analysis (LTEA) Assay for CYP3A7 using HepaRG (AID 2283492). Summed up: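 qRT-PCR of CYP3A7 in HepaRG lysates after 48 h treatment; concentration-response (8 points, max 100 uM) analysed bidirectionally relative to 0.5% DMSO controls.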

Read-out in another assay: CYP3A5 (gene 1577)
Description: LTEA_HepaRG_CYP3A5: Life Technologies and Expression Analysis (LTEA) Assay for CYP3A5 using HepaRG (AID 2283493). Summed up: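 Readout was CYP3A5 mRNA by qRT-PCR. HepaRG cultures were exposed for 48 h in serum-free induction medium to chemicals at up to 100 uM, and responses were fitted in both directions relative to DMSO vehicle.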

Read-out in assay [12]: Fatty Acid-Binding Protein 1 (FABP1), FABP1 (gene 2168)
Description: LTEA_HepaRG_FABP1: Life Technologies and Expression Analysis (LTEA) Assay for Fatty Acid-Binding Protein 1 (FABP1) using HepaRG (AID 2283494). Summed up: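 Values reflect bidirectional concentration-response fitting of FABP1 mRNA change against 0.5% DMSO controls. Human HepaRG cultures received eight half-log doses (top 100 uM) for 48 h; expression quantified by TaqMan qRT-PCR with housekeeping-gene normalization.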

Read-out in assay [13]: Cytochrome P450 4A22 (Homo sapiens) (UniProt Q5TCH4)
Briefly: LTEA_HepaRG_CYP4A22: Life Technologies and Expression Analysis (LTEA) Assay for Cytochrome P450 4A22 (CYP4A22) using HepaRG (AID 2283495). The procedure, abridged: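 Concentration-response (8 points, max 100 uM, 0.5% DMSO) in human HepaRG liver cells after 48 h exposure. CYP4A22 mRNA by TaqMan qRT-PCR with housekeeping-gene normalization.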

Read-out in assay [14]: Cytochrome P450 7A1 (Homo sapiens) (UniProt P22680)
Briefly: LTEA_HepaRG_CYP7A1: Life Technologies and Expression Analysis (LTEA) Assay for Cytochrome P450 7A1 (CYP7A1) using HepaRG (AID 2283496). The procedure, abridged:
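Using 0.5% DMSO as vehicle and baseline, chemicals were tested in duplicate over an 8-point range from 100 uM on HepaRG cells for 48 h; qRT-PCR signals were normalised to ACTB, GAPDH and POLR2A.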

Activity calls are given as the source filed them. Rule for the calls: active = hit-call score of the fitted dose curve at least 0.9, where 1 is the maximum; inactive = score below 0.9.

Sequence of Cytochrome P450 3A7 (Homo sapiens) (P24462 whole entry, looked up): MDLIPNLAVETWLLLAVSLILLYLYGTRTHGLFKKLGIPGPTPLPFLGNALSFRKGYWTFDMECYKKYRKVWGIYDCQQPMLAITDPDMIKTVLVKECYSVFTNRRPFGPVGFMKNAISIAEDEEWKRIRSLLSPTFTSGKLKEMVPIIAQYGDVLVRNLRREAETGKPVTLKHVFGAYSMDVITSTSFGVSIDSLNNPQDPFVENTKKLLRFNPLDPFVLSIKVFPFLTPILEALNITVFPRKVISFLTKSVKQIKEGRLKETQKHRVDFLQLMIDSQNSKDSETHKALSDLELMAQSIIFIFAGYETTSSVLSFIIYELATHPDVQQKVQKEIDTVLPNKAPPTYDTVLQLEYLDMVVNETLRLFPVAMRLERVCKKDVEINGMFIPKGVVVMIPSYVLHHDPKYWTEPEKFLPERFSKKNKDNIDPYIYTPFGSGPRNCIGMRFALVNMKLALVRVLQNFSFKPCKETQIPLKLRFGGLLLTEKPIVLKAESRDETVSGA
Sequence of Caspase-3 (Homo sapiens) (P42574 whole entry, looked up): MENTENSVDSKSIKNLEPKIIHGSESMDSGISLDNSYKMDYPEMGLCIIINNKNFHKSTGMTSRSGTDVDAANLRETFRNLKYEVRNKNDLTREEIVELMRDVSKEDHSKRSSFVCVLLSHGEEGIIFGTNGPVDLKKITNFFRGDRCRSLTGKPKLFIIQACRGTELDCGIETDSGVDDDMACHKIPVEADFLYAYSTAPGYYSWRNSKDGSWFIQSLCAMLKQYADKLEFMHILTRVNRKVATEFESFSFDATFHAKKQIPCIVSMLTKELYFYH
Sequence of Cytochrome P450 2C19 (Homo sapiens) (P33261 whole entry, looked up): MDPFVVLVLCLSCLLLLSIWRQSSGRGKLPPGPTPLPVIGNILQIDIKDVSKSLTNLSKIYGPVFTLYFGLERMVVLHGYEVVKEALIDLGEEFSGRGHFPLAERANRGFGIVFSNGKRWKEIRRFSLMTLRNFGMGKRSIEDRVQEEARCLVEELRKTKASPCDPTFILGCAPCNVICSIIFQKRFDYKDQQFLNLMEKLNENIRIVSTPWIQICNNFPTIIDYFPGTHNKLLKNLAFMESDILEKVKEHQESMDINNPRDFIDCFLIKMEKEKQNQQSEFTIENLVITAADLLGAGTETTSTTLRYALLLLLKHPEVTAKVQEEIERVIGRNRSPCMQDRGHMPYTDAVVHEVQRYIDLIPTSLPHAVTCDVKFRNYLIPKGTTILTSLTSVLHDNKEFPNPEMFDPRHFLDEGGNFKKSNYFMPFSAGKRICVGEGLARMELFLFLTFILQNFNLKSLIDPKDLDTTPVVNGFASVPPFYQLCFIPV
Sequence of Cytochrome P450 3A4 (Homo sapiens) (P08684 whole entry, looked up): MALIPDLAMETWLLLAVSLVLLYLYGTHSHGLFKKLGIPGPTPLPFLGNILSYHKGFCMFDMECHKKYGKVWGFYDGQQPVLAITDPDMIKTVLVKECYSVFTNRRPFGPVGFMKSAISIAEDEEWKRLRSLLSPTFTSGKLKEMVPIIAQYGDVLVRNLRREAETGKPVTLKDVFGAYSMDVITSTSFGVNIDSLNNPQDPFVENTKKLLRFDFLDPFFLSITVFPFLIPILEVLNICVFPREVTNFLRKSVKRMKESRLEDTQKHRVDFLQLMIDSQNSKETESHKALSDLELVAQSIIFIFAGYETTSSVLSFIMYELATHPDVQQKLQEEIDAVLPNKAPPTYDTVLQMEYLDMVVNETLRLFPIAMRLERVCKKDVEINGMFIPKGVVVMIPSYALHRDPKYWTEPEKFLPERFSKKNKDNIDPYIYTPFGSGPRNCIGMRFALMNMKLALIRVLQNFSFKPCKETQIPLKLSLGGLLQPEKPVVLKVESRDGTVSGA

`Cc1ccc([N+](=O)[O-])cc1N`: the call (with Caspase-3 (Homo sapiens); in [1]; in [3]; in assay [5]; in the assay with CYP2C8 (gene 1558); with CYP2C9 (gene 1559)) was inactive. Also, the result (with CYP4A11 (gene 1579); in assay [6]; in [7]; in assay [8]; in assay [9]; in assay [10]) was inactive. The result (in [11]; with CYP3A5 (gene 1577); in [12]; in assay [13]; in [14]) was inactive. In addition, the AC50 in assay [2] is 26.8 µM (active); in assay [4], 18.4 µM (active); in the assay with CYP2E1 (gene 1571), 32.4 µM (active).

As for `C1CNCCN1`, the molecule was classed as inactive (with Caspase-3 (Homo sapiens); in [1]; in assay [2]; in [3]; in [4]; in [5]). For the same molecule, the result (with CYP2C8 (gene 1558); in the assay with CYP2C9 (gene 1559); with CYP2E1 (gene 1571); with CYP4A11 (gene 1579); in assay [6]; in [7]) was inactive. In addition, the outcome (in [8]; in [9]; in assay [10]; in assay [11]; with CYP3A5 (gene 1577); in [12]) was inactive. The result in [13] and in [14] was inactive.

For `Nc1ccc(C(=O)O)cc1`, the call (with Caspase-3 (Homo sapiens); in [1]; in assay [3]; in [4]; in [5]; in the assay with CYP2C8 (gene 1558)) was inactive. The call (with CYP2C9 (gene 1559); in the assay with CYP2E1 (gene 1571); with CYP4A11 (gene 1579); in [6]; in [7]; in assay [8]) was inactive. Moreover, the call (in [9]; in assay [10]; in assay [11]; with CYP3A5 (gene 1577); in assay [12]; in assay [13]) was inactive. In assay [14], the result was inactive. In addition, in assay [2], the AC50 was 50 µM (active).

In general, AC50 refers to the concentration at which the activity in the assay is half-maximal.

Values taken from PubChem BioAssay (EPA / NIEHS).
